# Compound activity (PubChem BioAssay)
# This is one part of a sample in which hits are shown more often than they occur.
# AmpC inh detg – AmpC beta-lactamase inhibition with detergent present; Potency, µM (doses to about 114 µM), for the others: at the top dose activity change, negative = inhibition, hits mostly inhibitors; 0.041% of 370,000 active; AID 485294; AmpC hydrolysis of nitrocefin, absorbance 480 nm, 0.01% Triton; P00811;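 further: potency means the concentration at half of the fitted maximal effect; 0% = no-compound wells and -100% = no-enzyme wells; nearly all actives have a fitted effect of over 25% in size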
# Target sequence (P00811 whole entry, looked up): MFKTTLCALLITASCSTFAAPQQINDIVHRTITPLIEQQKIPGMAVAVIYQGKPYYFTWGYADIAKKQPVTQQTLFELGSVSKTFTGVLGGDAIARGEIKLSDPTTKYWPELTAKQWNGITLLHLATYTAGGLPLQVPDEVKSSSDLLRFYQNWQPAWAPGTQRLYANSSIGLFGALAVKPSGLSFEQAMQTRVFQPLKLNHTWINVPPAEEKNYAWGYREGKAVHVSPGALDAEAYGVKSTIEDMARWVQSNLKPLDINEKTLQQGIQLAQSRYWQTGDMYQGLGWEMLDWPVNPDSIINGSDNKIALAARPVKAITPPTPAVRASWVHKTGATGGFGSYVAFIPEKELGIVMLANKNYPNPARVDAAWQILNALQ
#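 20 mM phosphate pH 7.0 + 0.01% (detergent screen) or 0.0001% Triton X-100; 5.3 nM AmpC reagent; cpd preinc 15 min RT; nitrocefin (800 uM stock) to start; A480 q20 s × 4 min; Activity was normalised to no-enzyme and no-compound control wells.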
# AmpC no deterg – AmpC beta-lactamase inhibition without detergent. P00811. AmpC nitrocefin hydrolysis, absorbance 480 nm, 0.0001% Triton. Potency, µM (titrated, usually from 57.1 µM), for inactives: at the highest dose activity change, negative = inhibition, most hits filed as inhibitors. 0.52% of 330,000 active. AID 485341;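 further: potency means the concentration at half of the fitted maximal effect; plate controls were no compound for no effect and no enzyme for full effect; nearly all actives have a fitted effect of over 20% in size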
#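 AmpC (5.3 nM in the dispensed reagent) in 20 mM phosphate pH 7.0 with 0.01% (detergent screen) or 0.0001% Triton X-100 was preincubated with compounds for 15 min at room temperature. Nitrocefin was then added from an 800 uM solution, and hydrolysis was followed at 480 nm.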
# CHX counter – counter-screen hit for Shiga toxin inhibitors, cycloheximide. cell reporter, cycloheximide protein synthesis inhibition counterscreen. max response, %. 12% of 300,000 active. AID 2314; in the data active means max response mostly above about 13%, no sharp cut-off; inactive means mostly below about 14%; further: read at 38.3 µM for the half of the compounds with a filed dose; 0% is about no effect
# Shiga inhibitor – Shiga toxin inhibition. Vero cells, Shiga toxin protein synthesis inhibition reporter. 9.2% of 290,000 active. AID 2315. inhibition, % at 38.7 µM; in the data active means inhibition mostly above about 28%, no sharp cut-off; inactive means mostly below about 43%; further: 0% is about no effect
# NS1 inh – inhibitors of influenza NS1 protein function | Potency, µM (doses to about 46.1 µM), inactives show top-dose activity, positive = more growth | 0.4% of 270,000 active; calls by dose curve; further: potency means the concentration at half of the fitted maximal effect; actives are rising curves; nearly all actives have a fitted effect of over 50% in size
#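 Recovery from NS1-induced slow growth read by OD600 in budding yeast switched to galactose assay medium (pH 6.0, -URA) at 1:100 dilution. Compound 23 nl per well; the matching strain lacking NS1 serves as control.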
# * = called active by the depositor; u = inconclusive; x = not tested or not shown; + = active, no number. Unless noted, the call rests on the fitted dose curve; in most records, active means well fitted curve in the direction sought with a large enough effect; inconclusive means small, poorly fitted or top-dose-only effect, or another doubt; inactive means no such curve, though single readings can be large; an effect the other way counts as inactive or inconclusive.
SMILES,AmpC inh detg,AmpC no deterg,CHX counter,Shiga inhibitor,NS1 inh
Cc1ccc(-c2nc(CS(=O)(=O)CC(=O)N3CCN(c4ccccc4)CC3)c(C)o2)cc1,21%,x,x,x,x
COc1ccc(NC(=O)CN(c2ccccc2OC)S(C)(=O)=O)c(OC)c1,6%,x,x,x,x
O=C(Cn1ccc(C(F)(F)F)n1)N/N=C/c1ccc2c(c1)OCO2,-2%,-9%,37*,122*,3%
CCCCNC(=O)CSc1nnc(C)c2c(C)n(-c3ccccc3)nc12,15%,x,38*,74*,x
O=C(Cn1cnc2scc(-c3ccc(F)cc3)c2c1=O)NCC(c1ccco1)N1CCCC1 (stereo unspecified),-20%,34%,x,x,x
O=C(CSc1ccc(-c2ccccc2)nn1)Nc1ccc2c(c1)OCCO2,-3%,-32%,79*,74*,-16%
CC(=O)NC(Cc1ccccc1)C(=O)NC(Cc1ccccc1)C(=O)O (stereo unspecified),4%,5%,-1,-2,2%
Cc1ccc(NC(=O)C2=C(O)CCn3c2nc2ccccc23)cc1,-1%,24%,22*,37,-11%
CCC(N=c1cc(-c2ccc(OC)c(OC)c2)oc2ccc(C)cc12)C(=O)O (stereo unspecified),-5%,-8%,21*,16,-8%
Cc1nc(SCC(=O)Nc2ccccc2Cl)oc1C,u,-13%,-1,15,-13%
c1ccc(-c2cnnc(N3CCOCC3)n2)cc1,0%,-6%,63*,68*,-2%
c1csc(-c2nnc(N3CCCCCC3)c3ccccc23)c1,-6%,-28%,15*,77*,-18%
O=c1c(N2CCc3ccccc3C2)csc2ccc(Cl)cc12,-5%,x,x,x,x
CCCCCCCC[n+]1c(C)n(-c2ccccc2)c2ccc(NC(C)=O)cc21,u,22%,1,-6,5%
NS(=O)(=O)c1cccc(NC(=O)COC(=O)CSCc2ccccc2)c1,x,-33%,x,x,x
Cc1cccc(NC(=S)NC(=O)Cc2ccccc2)c1C,u,-33%,8,15*,10%
O=C1/C(=C/c2ccncc2)Cc2ccccc21,2%,-3%,x,x,x
Cc1ccc(NC(=O)c2c(Cl)nc3ccccn23)cc1,1%,-5%,37*,114*,-1%
O=C(Nc1ccc2c(c1)OCCO2)c1ccc(CN2CCOCC2)cc1,-2%,-14%,50*,73*,-5%
NC(=O)C1CCN(c2cc(Cl)nc(N)n2)CC1,8%,-6%,4,24,x
CCN1C(=O)/C(=C/c2ccc3c(c2)CCN3CCCCl)C(=O)NC1=S,-2%,-37%,0,8,-18%
CCOC(=O)N1C/C(=C\c2ccccc2)C(=O)/C(=C/c2ccccc2)C1,3%,-17%,41*,24*,-35%
CCCc1cc(=O)n2[nH]c(NC(=O)c3ccccc3Cl)nc2n1,2%,x,x,x,x
COc1ccc(Br)c2oc(S)cc(=O)c12,-10%,-19%,-4,-7,9%
FC(F)Sc1ccc(NC(=S)NC2CCCCC2)cc1,u,u,31*,114,-141%
SMILES,AmpC inh detg,AmpC no deterg,CHX counter,Shiga inhibitor,NS1 inh
O=C1NCCc2c1[nH]c1ccccc21,u,-13%,10,1,2%
CCOC(=O)N1CCN(S(=O)(=O)N2CCCC(C(=O)NCc3cc(OC)ccc3OC)C2)CC1 (stereo unspecified),-5%,x,x,x,x
S=C(Nc1ccc(Oc2ccccc2)cc1)NC1CCCC1,u,-22%,11,3,-11%
COCCNc1nc(-c2cc3ccccc3o2)cs1,0%,-1%,83*,74*,-1%
Cc1nnc(NC(=O)CSCc2ccccc2)s1,u,-4%,4,0,26%
COc1ccc(C(=O)O/N=C(\N)Cc2cccs2)cc1OC,7%,-36%,-5,-19,11%
Cc1ccc(OCC(O)CNC(=O)c2ccccc2C(=O)O)cc1 (stereo unspecified),-3%,-13%,18*,33,-4%
Cc1ccn2cc(-c3ccc(NC(=O)c4ccco4)cc3)nc2c1,-2%,-53%,43*,+,7%
COc1ccc(/C=N/Nc2cc(C)nc(N)n2)cc1,-11%,-31%,32*,67*,6%
O=C(O)COc1ccc(-c2nccc(-c3ccccn3)n2)cc1,-13%,-36%,6,20,x
CCN(CC)CCN1C(=O)C(=O)/C(=C(/O)c2c(C)[nH]c(C(=O)OC)c2C)C1c1cccs1 (stereo unspecified),4%,-13%,23*,24,-4%
Cc1ccc(Cn2c(SCC(=O)NCc3ccc(Cl)cc3)nc3ccsc3c2=O)cc1,20%,x,x,x,x
COc1ccc(Cc2nc3ccc(C(=O)NCCCSC)cc3o2)cc1OC,u,29%,45*,39*,-3%
COc1ccc(-c2noc(-c3ccc(C)cc3Cl)n2)cc1OC,2%,x,x,x,x
CN1CCN(C(=O)CSc2nc3ccc(NC(=O)c4ccccc4F)cc3s2)CC1,-4%,63%,14*,24,-4%
O=C(/C=C/c1ccccc1)Nc1cc(NC(=O)/C=C/c2ccccc2)cc(C(=O)O)c1,u,-23%,-3,-4,u
CCOC(=O)c1c(S(=O)(=O)N2CCC(C(=O)Nc3ccc(C)cn3)CC2)c(C)n(C)c1C,9%,x,x,x,x
CN(C)/C=N/c1nc2ccc3c(c2s1)CCCC3,u,60%,36*,87*,-79%
Cn1cc(S(=O)(=O)N2CCN(c3ccccc3)CC2)c(=O)n(C)c1=O,-14%,40µM*,-3,-3,3%
Cc1nc(NC(=O)C23CC4CC(CC(C4)C2)C3)sc1Cc1ccc2c(c1)OCO2,-14%,-23%,25*,67*,-6%
CN1CCN(CCCc2c3c(cc4c2CCC4)CCC3)CC1,-8%,24%,0,-5,0%
C/C(=N/NC(=O)CNC(=O)C(c1ccccc1)c1ccccc1)c1ccco1,4%,-19%,1,-2,-1%
COc1ccc(/C=N/N2CCOCC2)cc1COc1ccc(Cl)cc1,u,96%,4,0,-27%
Cc1cc(C)cc(NC(=O)C(=O)NCC(c2ccc3c(c2)OCO3)N2CCN(C)CC2)c1 (stereo unspecified),2%,x,x,x,x
COc1cccc(NC(=O)/C=C/c2ccco2)c1,-12%,-43%,52*,140*,x
O=C(NCCc1ccc(Cl)cc1)c1ccc2c(c1)OCO2,-4%,-20%,43*,83*,2%
CCOC(=O)c1ccc(NC(=O)c2ccc(NC(=O)c3ccccc3)cc2)cc1,4%,-9%,-4,-13,-3%
C/C(Cc1ccccc1)=N\NC(=O)CNC(=O)c1cccc(Cl)c1,-8%,-30%,0,-4,1%
CC1CCN(C(=O)c2ccc3c(c2)OCCO3)CC1,1%,-7%,46*,55*,4%
Cc1ccc(SCc2ccc(C(=O)N3CCCCC3)cc2)cc1,3%,74%,28*,59*,-2%
